# Reference: the supplement of paper PMC11219838
# Unmarked numbers belong to inactive results.
# Test system: Caenorhabditis elegans L1 (N2)
# Assay: survival and reproduction score of C. elegans L1 (0: 0-10 living worms, 1: 11-20, 2: 21-50, 3: >50, 4: overgrown) (score 0-4); higher = more worms, less nematicidal, active = 1 or less; extreme values may be limits of the assay
# Conditions: 60 µM; 6 days; temperature: 20 °C
# Procedure: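 DODA library (846 commercial 1,3,4- and 1,2,4-oxadiazole compounds plus commercial nematicide controls) screened at a single dose of 60 µM (0.6% DMSO) in 96-well plates, two biological replicates. Read-outs: C. elegans N2 L1 survival/reproduction score at day 6, 20 °C (0: 0-10 worms, 1: 11-20, 2: 21-50, 3: >50, 4: overgrown/starved). C. elegans daf-2 dauer, D. dipsaci and M. hapla J2 mobility at day 5, 20 °C, and P. penetrans mobility at day 5, 20 °C, each relative to DMSO controls. M. hapla egg hatching at day 12, 25 °C, relative to the mean of 8 DMSO wells on the same plate.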
row,Compound,survival and reproduction score
1,COc1ccc(Cl)cc1-c1noc(-c2ccccc2)n1,1 (active)
2,FC(F)(F)c1ccc(-c2noc(-c3ccccc3Cl)n2)cc1,4
3,COc1ccc(-c2nc(-c3ccc(Cl)cc3)no2)cc1,4
4,CCOc1ccc(-c2noc(-c3ccncc3)n2)cc1OC,4
5,N#Cc1cccc(CSc2nnc(-c3ccncc3)o2)c1,4
6,CC1Cc2ccccc2N1C(=O)CSc1nnc(-c2ccccc2)o1 (stereo not given),4
7,CCOc1nc(-c2ccccc2)ccc1-c1noc(-c2cccc(OC)c2)n1,4
8,Cc1ccc(-c2nnc(SCC(=O)Nc3ccc(F)cc3)o2)cc1,4
9,CCOc1ccccc1-c1nc(-c2ccc(Br)cc2)no1,3
10,COc1cccc(-c2noc(COc3ccc(C)cc3C)n2)c1,4
11,COc1ccccc1OCc1nc(-c2cccc(C)c2)no1,4
12,Clc1ccc(CSc2nnc(-c3ccccc3Cl)o2)cc1,4
13,COc1ccc(NC(=O)CSc2nnc(-c3ccc(Br)cc3)o2)cc1,4
14,COc1ccc(-c2nnc(SCC(=O)N(C)c3ccccc3)o2)cc1,4
15,Clc1ccccc1-c1noc(COc2ccc(Br)cc2)n1,4
16,CCc1ccc(NC(=O)CSc2nnc(-c3ccc(Cl)cc3Cl)o2)cc1,4
17,COc1ccc(-c2noc(-c3ccc(C)cc3Cl)n2)cc1,4
18,Cc1cc(NC(=O)CSc2nnc(-c3ccccc3Cl)o2)no1,4
19,COc1ccccc1NC(=O)CSc1nnc(-c2cccc3ccccc23)o1,4
20,O=C(CSc1nnc(-c2ccc(Cl)cc2)o1)NC1CCCCC1,4

row,Compound,survival and reproduction score
1,COc1ccccc1NC(=O)CSc1nnc(-c2ccccc2)o1,3.5
2,COc1ccc(-c2noc(-c3ccccc3C(=O)Nc3cccc(C)c3C)n2)cc1,4
3,CC(C)C(=O)Nc1ccccc1-c1nc(-c2ccccn2)no1,4
4,Clc1cccc(OCc2nc(-c3ccncc3)no2)c1,3.5
5,FC(F)(F)c1cccc(-c2noc(-c3ccccc3Cl)n2)c1,3
6,Brc1ccc(OCc2nc(-c3cccnc3)no2)cc1,4
7,Cc1ccc(-c2nnc(SCc3ccc(Br)cc3)o2)cc1,4
8,COc1nc(-c2ccc(Cl)cc2)ccc1-c1noc(-c2ccncc2)n1,4
9,CCCC(=O)Nc1ccccc1-c1nc(-c2cccnc2)no1,4
10,Brc1ccc(-c2nc(-c3ccc4c(c3)OCO4)no2)cc1,4
11,CCOc1ccccc1-c1nc(-c2ccc(NC(=O)Cc3ccccc3OC)cc2)no1,4
12,Cc1ccc(-c2noc(CSc3nc4ccccc4[nH]3)n2)cc1,4
13,Cc1ccc(SCc2nc(-c3cccnc3)no2)cc1,1.5
14,CC(C)c1ccc(NC(=O)CSc2nnc(-c3ccc(Br)cc3)o2)cc1,4
15,COc1ccc(-c2noc(-c3cccc(F)c3)n2)cc1,4
16,CCn1c(SCc2ccc(OC)cc2)nnc1-c1ccco1,4
17,Clc1ccc(CSc2nnc(-c3ccccn3)o2)cc1,4
18,Cc1ccc(OCc2nc(-c3ccccc3Cl)no2)c(C)c1,4
19,COc1ccc(-c2nnc(SCC(=O)Nc3cccc(Cl)c3Cl)o2)cc1,4
20,COc1cccc(NC(=O)CSc2nnc(-c3ccc(Br)cc3)o2)c1,4
